Outcome data for one molecule are collected here from PubChem BioAssay AID651907 (Vanderbilt Specialized Chemistry Center, 2012).

Calls of active or inactive are those of the source. How the calls were made is not given here.

This test addresses Histone deacetylase 7 (Homo sapiens) (UniProt Q8WUI4). Put plainly: inhibitors of recombinant human HDAC7 – biochemical, selectivity assay for E-cadherin restoration project, profiling panel (AID 651907).

Chain of Histone deacetylase 7 (Homo sapiens) (Q8WUI4 whole entry, looked up): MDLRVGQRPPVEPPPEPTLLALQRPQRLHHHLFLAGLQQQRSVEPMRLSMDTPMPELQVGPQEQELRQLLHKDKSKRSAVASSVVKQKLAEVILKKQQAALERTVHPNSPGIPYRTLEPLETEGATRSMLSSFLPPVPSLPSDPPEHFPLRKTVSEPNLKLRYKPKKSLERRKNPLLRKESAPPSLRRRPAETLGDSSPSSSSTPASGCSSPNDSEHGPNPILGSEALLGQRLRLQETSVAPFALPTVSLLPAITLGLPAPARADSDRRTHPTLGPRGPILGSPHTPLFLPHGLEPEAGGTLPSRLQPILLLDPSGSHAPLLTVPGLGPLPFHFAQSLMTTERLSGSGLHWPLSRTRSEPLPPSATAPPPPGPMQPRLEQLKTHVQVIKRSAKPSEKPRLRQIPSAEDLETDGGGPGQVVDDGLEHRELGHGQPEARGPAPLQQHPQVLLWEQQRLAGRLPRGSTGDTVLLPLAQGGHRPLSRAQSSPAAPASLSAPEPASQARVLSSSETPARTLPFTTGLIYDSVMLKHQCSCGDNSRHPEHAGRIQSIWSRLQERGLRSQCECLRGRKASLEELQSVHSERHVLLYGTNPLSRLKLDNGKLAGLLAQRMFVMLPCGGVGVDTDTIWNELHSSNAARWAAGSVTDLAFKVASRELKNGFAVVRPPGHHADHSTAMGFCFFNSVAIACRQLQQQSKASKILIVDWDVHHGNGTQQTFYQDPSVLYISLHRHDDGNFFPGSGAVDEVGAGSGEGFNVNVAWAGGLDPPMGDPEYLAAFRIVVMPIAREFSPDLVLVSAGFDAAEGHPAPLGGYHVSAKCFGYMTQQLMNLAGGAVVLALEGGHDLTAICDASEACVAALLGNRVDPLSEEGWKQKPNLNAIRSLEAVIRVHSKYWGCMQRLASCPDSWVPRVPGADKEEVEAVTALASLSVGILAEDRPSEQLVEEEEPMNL

As for `O=C(NCCCNC(=O)c1ccc[nH]c1=O)c1cc(-c2ccccc2)on1`, the outcome was inactive.
